Reference: the antibiotic and cytotoxicity screens of Wong et al. (2023)
Hit rate of the full screen: of about 39,000 compounds, about 500 (1.3%) were called active. Only a selection was taken, and actives are over-represented in it overall.

Test system: S. aureus RN4220
Test: growth inhibition call (relative growth <= 0.2)
Conditions: 50 µM

SMILES | growth inhibition call
CC1(C)SC2C(NC(=O)C(N)c3ccccc3)C(=O)N2C1C(=O)[O-].[Na+] (stereo not drawn) | inactive
NCC1OC(OC2C(CO)OC(OC3C(O)C(N)CC(N)C3OC3OC(CO)C(O)C(O)C3N)C2O)C(N)C(O)C1O.O=S(=O)(O)O (stereo not drawn) | active
C[C@@H]1CN([C@H](C)CO)C(=O)Cc2cc(NC(=O)Nc3ccc(C(F)(F)F)cc3)ccc2O[C@@H]1CN(C)C(=O)Nc1cccc2ccccc12 | inactive
Cn1c(=O)c2c(ncn2C[C@@H](O)CNc2ccc(Br)cc2)n(C)c1=O | inactive
CC(C)C1=CC2=CC[C@H]3[C@](C)(CO)CCC[C@]3(C)[C@@H]2CC1 | inactive
CON=C(C(=O)NC1C(=O)N2C(C(=O)OCOC(=O)C(C)(C)C)=C(C=Cc3scnc3C)CSC12)c1csc(N)n1 (stereo not drawn) | active
O=C(N/N=C/c1ccc(CO)o1)c1ccccn1 | inactive
Cc1noc(C)c1NC(=O)Nc1ccc2c(c1)C(=O)N([C@H](C)CO)C[C@H](C)[C@@H](CN(C)C(=O)Nc1ccc(C(F)(F)F)cc1)O2 | inactive
C[C@@H]1CCCCO[C@H](CN(C)C(=O)CCCN(C)C)[C@H](C)CN([C@@H](C)CO)C(=O)c2cc(NC(=O)Nc3cccc4ccccc34)ccc2O1 | inactive
NCCNc1cccc2ccccc12 | inactive
Nc1nnc(-c2ccc([N+](=O)[O-])o2)o1 | active
CN(C)c1cc(CNCC(C)(C)C)c(O)c2c1C[C@H]1C[C@H]3[C@H](N(C)C)C(=O)[C@H](C(N)=O)C(=O)[C@@]3(O)C(=O)[C@@H]1C2=O | active
O=C(C[C@@H]1C=C[C@@H](NC(=O)Nc2ccc3c(c2)OCO3)[C@H](CO)O1)NCCCN1CCOCC1 | inactive
O=C(C[C@@H]1CC[C@H]2[C@@H](COC[C@H](O)CN2C(=O)Nc2cccc(F)c2)O1)NCCCN1CCOCC1 | inactive
C[C@@H]1CN([C@@H](C)CO)C(=O)Cc2cc(NS(=O)(=O)c3ccccc3)ccc2O[C@@H]1CN(C)Cc1ccc(-c2ccccc2)cc1 | inactive
O=C(C[C@H]1C=C[C@H](NS(=O)(=O)c2ccc(F)cc2)[C@@H](CO)O1)N1CCC(Cc2ccccc2)CC1 | inactive
COc1cc(C(=O)N2CCN(CCN3C(=O)c4cccc5cccc(c45)C3=O)CC2)cc(OC)c1OC | inactive
CC1(C)[C@H](C(=O)O)N2C(=O)C[C@H]2S1(=O)=O | inactive
O=C(O)c1ccc2cc(-c3ccc(O)c(C45CC6CC(CC(C6)C4)C5)c3)ccc2c1 | active
COCC(=O)Nc1ccc2c(c1)C(=O)N(C)C[C@@H](OC)[C@H](C)CN(Cc1ccccc1OC)[C@@H](C)CO2 | inactive
Cc1oc(=O)oc1CN1CCN(c2cc3c(cc2F)c(=O)c(C(=O)O)c2n3C(C)S2)CC1 (stereo not drawn) | active
CC(C)[N+]1(C)C2CCC1CC(OC(=O)C(CO)c1ccccc1)C2.[Br-] (stereo not drawn) | inactive
CCOC(=O)CCC(=O)O[C@H]1[C@H](O[C@@H]2[C@@H](C)[C@H](O[C@H]3C[C@@](C)(OC)[C@@H](O)[C@H](C)O3)[C@@H](C)C(=O)O[C@H](CC)[C@@](C)(O)[C@H](O)[C@@H](C)C(=O)[C@H](C)C[C@@]2(C)O)O[C@H](C)C[C@@H]1N(C)C | active
C[C@@H]1CCCCO[C@H](CN(C)C(=O)CCC(F)(F)F)[C@@H](C)CN([C@@H](C)CO)C(=O)c2cc(NS(=O)(=O)c3ccc(F)cc3)ccc2O1 | inactive

SMILES | growth inhibition call
CCNC(=O)C[C@H]1C=C[C@H](NC(=O)C2CC2)[C@H](CO)O1 | inactive
Cc1cc(C(=O)c2cc3cc(Cl)ccc3o2)ccc1Cl | inactive
CO[C@@H]1[C@@H](O[C@@H]2O[C@H](C)[C@@H](O[C@H]3C[C@@](C)(O)[C@@H](O)[C@H](C)O3)[C@H](N(C)C)[C@H]2O)[C@@H](CC=O)C[C@@H](C)[C@@H](O[C@H]2CC[C@H](N(C)C)[C@@H](C)O2)/C=C/C=C/CC(C)OC(=O)C[C@H]1OC(C)=O (stereo partly drawn) | inactive
C[C@H]1CN([C@@H](C)CO)C(=O)c2cccc(NS(C)(=O)=O)c2O[C@@H]1CN(C)S(=O)(=O)c1ccc(F)cc1 | inactive
C[C@@H]1CCCCO[C@H](CN(C)S(=O)(=O)c2cn(C)cn2)[C@H](C)CN([C@@H](C)CO)C(=O)c2cc(NS(=O)(=O)c3ccc(F)cc3)ccc2O1 | inactive
CC[C@H]1OC(=O)C[C@@H](O)[C@H](C)[C@@H](O[C@@H]2O[C@H](C)[C@@H](O)[C@H](N(C)C)[C@H]2O)[C@@H](CCN2C[C@H](C)C[C@H](C)C2)C[C@@H](C)C(=O)/C=C/C(C)=C/[C@@H]1CO[C@@H]1O[C@H](C)[C@@H](O)[C@@H](OC)[C@H]1OC | active
C[C@H]1CCCCO[C@H](CN(C)S(=O)(=O)c2ccc(F)cc2)[C@@H](C)CN([C@@H](C)CO)C(=O)c2cc(NC(=O)Nc3cccc4ccccc34)ccc2O1 | inactive
C[C@@H]1CN([C@@H](C)CO)C(=O)c2cc(NC(=O)NC3CCCCC3)ccc2O[C@@H](C)CCCCO[C@H]1CN(C)S(=O)(=O)c1ccccc1 | inactive
CC(C)[C@@H](O)C[C@@H](C)O[C@@H]1O[C@H](CO[C@@H]2OC[C@](O)(CO)[C@H]2O)[C@@H](O)[C@H](O)[C@H]1O | inactive
C=C1C[C@@]23CC[C@@H]4[C@@](C)(CCC[C@@]4(C)C(=O)OC)[C@H]2CC[C@@H]1C3 | inactive
CO[C@H](CN(C)C(=O)C1CCOCC1)[C@H](C)CN(C(=O)Nc1ccc(C(F)(F)F)cc1)[C@H](C)CO | active
COC12C(COC(N)=O)C3=C(C(=O)C(C)=C(N)C3=O)N1CC1NC12 (stereo not drawn) | active
O=C1CCC(c2ccc(O)cc2)CC1 | inactive
COc1ccc(CN(C)C[C@@H]2Oc3ccc(NC(=O)Nc4ccc(C(F)(F)F)cc4)cc3C(=O)N([C@H](C)CO)C[C@@H]2C)cc1 | active
C=CC1=C(C(=O)O)N2C(=O)[C@@H](NC(=O)/C(=N\O)c3csc(N)n3)[C@H]2SC1 | active
C[C@H](CO)N1C[C@H](C)[C@@H](CN(C)Cc2ccc(C(F)(F)F)cc2)Oc2ccc(NC(=O)Nc3ccc(F)cc3)cc2CC1=O | inactive
O=C(CN1CCOCC1)N[C@H]1CC[C@@H](CCNC(=O)C2CCCCC2)O[C@H]1CO | inactive
CO[C@@]12[C@H](COC(N)=O)C3=C(C(=O)C(C)=C(N)C3=O)N1C[C@@H]1N[C@@H]12 | inactive
COc1ccc(NC(=O)N(C)C[C@H]2Oc3ccc(NC(=O)C4CC4)cc3C(=O)N([C@@H](C)CO)C[C@@H]2C)cc1 | inactive
C[C@@H]1CN([C@@H](C)CO)C(=O)c2cc(NS(C)(=O)=O)ccc2O[C@@H]1CN(C)C(=O)NC1CCCCC1 | inactive
C[C@@H]1CN([C@H](C)CO)C(=O)c2cc(NS(=O)(=O)c3ccccc3)ccc2O[C@H]1CN(C)S(=O)(=O)c1ccc(F)cc1 | inactive
Cc1onc(-c2c(Cl)cccc2Cl)c1C(=O)NC1C(=O)N2C1SC(C)(C)C2C(=O)[O-].[Na+] (stereo not drawn) | active
COCCC(=O)N1CCC2(CC1)COC2 | inactive
Cc1cc2nc(C(=O)NC[C@H]3CCCS(=O)(=O)C3)cc(-c3ccccc3Cl)c2c(C)c1-c1ccncc1 | inactive
